Test results: PMC12820563, “FoxP3 forms a head-to-head dimer in vivo and stabilizes its multimerization on adjacent microsatellites”
In all, about 16,000 sequences were measured (“rpm ratio (pull-down/input)”: median about 0.94, highest 2% from about 1.7 on). Shown is part of a subset that was picked to be rich in the highest values.

Target: T1, MBP-FoxP1dN (Mus musculus, UniProt P58462 326-579)
T1 sequence: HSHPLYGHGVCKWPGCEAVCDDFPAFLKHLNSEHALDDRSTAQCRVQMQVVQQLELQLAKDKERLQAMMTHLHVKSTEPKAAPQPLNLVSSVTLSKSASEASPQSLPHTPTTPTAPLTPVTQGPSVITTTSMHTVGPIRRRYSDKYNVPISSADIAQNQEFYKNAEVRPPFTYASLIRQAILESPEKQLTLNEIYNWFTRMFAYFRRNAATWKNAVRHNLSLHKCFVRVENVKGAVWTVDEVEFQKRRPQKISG
Assay: PD-seq (MBP pull-down with sequencing); 20 mM Tris-HCl pH 7.5, 100 mM NaCl, 1.5 mM MgCl2, 0.4 uM protein, 0.1 uM dsDNA library, 30 min, room temperature, amylose pull-down; high values mean tight binding
Settings: protein: recombinant; tags: His6-MBP; chain copies: 2; dsDNA, one strand shown
Outline: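 The N-terminus-lacking fragment of mouse FoxP3 or FoxP1 carried a His6-MBP tag and was expressed in E. coli. At 0.4 µM it was incubated with 0.1 µM Klenow-filled degenerate double-stranded DNA library for 30 min at room temperature in Tris pH 7.5 buffer with NaCl and MgCl2, and complexes were caught on amylose resin, washed three times, released with proteinase K, PCR-barcoded and Illumina-sequenced. Binding is reads-per-million enrichment of pull-down over input with replicates pooled.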

Sequence | binding signal
GATGATTGTTCTCCCAGCTGATGAATTTTAGAGCTCGAGTAAACAAATTTTCCTAATCTTTCTGTTCAAGCGCCATCTAC | 0.77 RPM ratio (pull-down/input)
GATGATTGTTCTCCCAGCTGATGAATTATGTCGCTCGAGTAAACAAATTTTCCTAATCTTTCTGTTCAAGCGCCATCTAC | 1.01 RPM ratio (pull-down/input)
GATGATTGTTCTCCCAGCTGATGAATTCCGTGTTTCGAGTAAACAAATTTTCCTAATCTTTCTGTTCAAGCGCCATCTAC | 0.891 RPM ratio (pull-down/input)
GATGATTGTTCTCCCAGCTGATGAATTCCCGATGTCGAGTAAACAAATTTTCCTAATCTTTCTGTTCAAGCGCCATCTAC | 0.877 RPM ratio (pull-down/input)
GATGATTGTTCTCCCAGCTGATGAATTTTTTATATCGAGTAAACAAATTTTCCTAATCTTTCTGTTCAAGCGCCATCTAC | 1.08 RPM ratio (pull-down/input)
GATGATTGTTCTCCCAGCTGATGAATTTATCAGATCGAGTAAACAAATTTTCCTAATCTTTCTGTTCAAGCGCCATCTAC | 1.03 RPM ratio (pull-down/input)
GATGATTGTTCTCCCAGCTGATGAATTATTTCCTTCGAGTAAACAAATTTTCCTAATCTTTCTGTTCAAGCGCCATCTAC | 1.04 RPM ratio (pull-down/input)
GATGATTGTTCTCCCAGCTGATGAATTCTCTGTATCGAGTAAACAAATTTTCCTAATCTTTCTGTTCAAGCGCCATCTAC | 0.938 RPM ratio (pull-down/input)
GATGATTGTTCTCCCAGCTGATGAATTATATTTGTCGAGTAAACAAATTTTCCTAATCTTTCTGTTCAAGCGCCATCTAC | 2.29 RPM ratio (pull-down/input)
GATGATTGTTCTCCCAGCTGATGAATTAGGCTTGTCGAGTAAACAAATTTTCCTAATCTTTCTGTTCAAGCGCCATCTAC | 0.93 RPM ratio (pull-down/input)
GATGATTGTTCTCCCAGCTGATGAATTTATTACATCGAGTAAACAAATTTTCCTAATCTTTCTGTTCAAGCGCCATCTAC | 1.21 RPM ratio (pull-down/input)
GATGATTGTTCTCCCAGCTGATGAATTGCTCGACTCGAGTAAACAAATTTTCCTAATCTTTCTGTTCAAGCGCCATCTAC | 0.946 RPM ratio (pull-down/input)
GATGATTGTTCTCCCAGCTGATGAATTTCATCTATCGAGTAAACAAATTTTCCTAATCTTTCTGTTCAAGCGCCATCTAC | 0.877 RPM ratio (pull-down/input)
GATGATTGTTCTCCCAGCTGATGAATTCTCTGGCTCGAGTAAACAAATTTTCCTAATCTTTCTGTTCAAGCGCCATCTAC | 0.769 RPM ratio (pull-down/input)
GATGATTGTTCTCCCAGCTGATGAATTTCGAATCTCGAGTAAACAAATTTTCCTAATCTTTCTGTTCAAGCGCCATCTAC | 0.83 RPM ratio (pull-down/input)
GATGATTGTTCTCCCAGCTGATGAATTTTTGAGATCGAGTAAACAAATTTTCCTAATCTTTCTGTTCAAGCGCCATCTAC | 0.928 RPM ratio (pull-down/input)
GATGATTGTTCTCCCAGCTGATGAATTATGTTTATCGAGTAAACAAATTTTCCTAATCTTTCTGTTCAAGCGCCATCTAC | 2.99 RPM ratio (pull-down/input)
GATGATTGTTCTCCCAGCTGATGAATTATTAACATCGAGTAAACAAATTTTCCTAATCTTTCTGTTCAAGCGCCATCTAC | 1.32 RPM ratio (pull-down/input)
GATGATTGTTCTCCCAGCTGATGAATTACAATTATCGAGTAAACAAATTTTCCTAATCTTTCTGTTCAAGCGCCATCTAC | 1.51 RPM ratio (pull-down/input)
GATGATTGTTCTCCCAGCTGATGAATTAAAAATATCGAGTAAACAAATTTTCCTAATCTTTCTGTTCAAGCGCCATCTAC | 1.35 RPM ratio (pull-down/input)
GATGATTGTTCTCCCAGCTGATGAATTTAATTTGTCGAGTAAACAAATTTTCCTAATCTTTCTGTTCAAGCGCCATCTAC | 1.25 RPM ratio (pull-down/input)

Sequence | binding signal
GATGATTGTTCTCCCAGCTGATGAATTCGTATTTTCGAGTAAACAAATTTTCCTAATCTTTCTGTTCAAGCGCCATCTAC | 1.67 RPM ratio (pull-down/input)
GATGATTGTTCTCCCAGCTGATGAATTTCAGTCATCGAGTAAACAAATTTTCCTAATCTTTCTGTTCAAGCGCCATCTAC | 1 RPM ratio (pull-down/input)
GATGATTGTTCTCCCAGCTGATGAATTGTTCGTTTCGAGTAAACAAATTTTCCTAATCTTTCTGTTCAAGCGCCATCTAC | 1.15 RPM ratio (pull-down/input)
GATGATTGTTCTCCCAGCTGATGAATTCTTCGTGTCGAGTAAACAAATTTTCCTAATCTTTCTGTTCAAGCGCCATCTAC | 0.867 RPM ratio (pull-down/input)
GATGATTGTTCTCCCAGCTGATGAATTCGTCCCCTCGAGTAAACAAATTTTCCTAATCTTTCTGTTCAAGCGCCATCTAC | 0.772 RPM ratio (pull-down/input)
GATGATTGTTCTCCCAGCTGATGAATTTCCGGAATCGAGTAAACAAATTTTCCTAATCTTTCTGTTCAAGCGCCATCTAC | 0.872 RPM ratio (pull-down/input)
GATGATTGTTCTCCCAGCTGATGAATTGAGGTCCTCGAGTAAACAAATTTTCCTAATCTTTCTGTTCAAGCGCCATCTAC | 0.772 RPM ratio (pull-down/input)
GATGATTGTTCTCCCAGCTGATGAATTTGATTCCTCGAGTAAACAAATTTTCCTAATCTTTCTGTTCAAGCGCCATCTAC | 0.839 RPM ratio (pull-down/input)
GATGATTGTTCTCCCAGCTGATGAATTACTGTTTTCGAGTAAACAAATTTTCCTAATCTTTCTGTTCAAGCGCCATCTAC | 2.6 RPM ratio (pull-down/input)
GATGATTGTTCTCCCAGCTGATGAATTTTGTTTGTCGAGTAAACAAATTTTCCTAATCTTTCTGTTCAAGCGCCATCTAC | 2.66 RPM ratio (pull-down/input)
GATGATTGTTCTCCCAGCTGATGAATTTTAGTTATCGAGTAAACAAATTTTCCTAATCTTTCTGTTCAAGCGCCATCTAC | 1.18 RPM ratio (pull-down/input)
GATGATTGTTCTCCCAGCTGATGAATTTTCTAGCTCGAGTAAACAAATTTTCCTAATCTTTCTGTTCAAGCGCCATCTAC | 0.887 RPM ratio (pull-down/input)
GATGATTGTTCTCCCAGCTGATGAATTTTGAGAATCGAGTAAACAAATTTTCCTAATCTTTCTGTTCAAGCGCCATCTAC | 0.914 RPM ratio (pull-down/input)
GATGATTGTTCTCCCAGCTGATGAATTGACTTCTTCGAGTAAACAAATTTTCCTAATCTTTCTGTTCAAGCGCCATCTAC | 0.996 RPM ratio (pull-down/input)
GATGATTGTTCTCCCAGCTGATGAATTATGAGTCTCGAGTAAACAAATTTTCCTAATCTTTCTGTTCAAGCGCCATCTAC | 0.886 RPM ratio (pull-down/input)
GATGATTGTTCTCCCAGCTGATGAATTCCTTTATTCGAGTAAACAAATTTTCCTAATCTTTCTGTTCAAGCGCCATCTAC | 0.944 RPM ratio (pull-down/input)
GATGATTGTTCTCCCAGCTGATGAATTAATTATGTCGAGTAAACAAATTTTCCTAATCTTTCTGTTCAAGCGCCATCTAC | 1.07 RPM ratio (pull-down/input)
GATGATTGTTCTCCCAGCTGATGAATTTATTTACTCGAGTAAACAAATTTTCCTAATCTTTCTGTTCAAGCGCCATCTAC | 2.5 RPM ratio (pull-down/input)
GATGATTGTTCTCCCAGCTGATGAATTGTTGTTATCGAGTAAACAAATTTTCCTAATCTTTCTGTTCAAGCGCCATCTAC | 2.91 RPM ratio (pull-down/input)
GATGATTGTTCTCCCAGCTGATGAATTAACATCGTCGAGTAAACAAATTTTCCTAATCTTTCTGTTCAAGCGCCATCTAC | 0.998 RPM ratio (pull-down/input)
GATGATTGTTCTCCCAGCTGATGAATTTACCGAATCGAGTAAACAAATTTTCCTAATCTTTCTGTTCAAGCGCCATCTAC | 1.37 RPM ratio (pull-down/input)

Sequence | binding signal
GATGATTGTTCTCCCAGCTGATGAATTCATCGTCTCGAGTAAACAAATTTTCCTAATCTTTCTGTTCAAGCGCCATCTAC | 0.784 RPM ratio (pull-down/input)
GATGATTGTTCTCCCAGCTGATGAATTTGTTGTTTCGAGTAAACAAATTTTCCTAATCTTTCTGTTCAAGCGCCATCTAC | 2.54 RPM ratio (pull-down/input)
GATGATTGTTCTCCCAGCTGATGAATTTTTTTTCTCGAGTAAACAAATTTTCCTAATCTTTCTGTTCAAGCGCCATCTAC | 0.756 RPM ratio (pull-down/input)
GATGATTGTTCTCCCAGCTGATGAATTTTTGCACTCGAGTAAACAAATTTTCCTAATCTTTCTGTTCAAGCGCCATCTAC | 0.891 RPM ratio (pull-down/input)
GATGATTGTTCTCCCAGCTGATGAATTATGTTTTTCGAGTAAACAAATTTTCCTAATCTTTCTGTTCAAGCGCCATCTAC | 2.19 RPM ratio (pull-down/input)
GATGATTGTTCTCCCAGCTGATGAATTTTAGGGATCGAGTAAACAAATTTTCCTAATCTTTCTGTTCAAGCGCCATCTAC | 0.823 RPM ratio (pull-down/input)
GATGATTGTTCTCCCAGCTGATGAATTTCTCTAGTCGAGTAAACAAATTTTCCTAATCTTTCTGTTCAAGCGCCATCTAC | 0.844 RPM ratio (pull-down/input)
GATGATTGTTCTCCCAGCTGATGAATTATGCCACTCGAGTAAACAAATTTTCCTAATCTTTCTGTTCAAGCGCCATCTAC | 1.06 RPM ratio (pull-down/input)
GATGATTGTTCTCCCAGCTGATGAATTTGGTGTGTCGAGTAAACAAATTTTCCTAATCTTTCTGTTCAAGCGCCATCTAC | 1 RPM ratio (pull-down/input)
GATGATTGTTCTCCCAGCTGATGAATTGTTTATCTCGAGTAAACAAATTTTCCTAATCTTTCTGTTCAAGCGCCATCTAC | 2.68 RPM ratio (pull-down/input)
GATGATTGTTCTCCCAGCTGATGAATTGTTTACGTCGAGTAAACAAATTTTCCTAATCTTTCTGTTCAAGCGCCATCTAC | 2.79 RPM ratio (pull-down/input)
GATGATTGTTCTCCCAGCTGATGAATTGGAAGCGTCGAGTAAACAAATTTTCCTAATCTTTCTGTTCAAGCGCCATCTAC | 0.893 RPM ratio (pull-down/input)
GATGATTGTTCTCCCAGCTGATGAATTTATTGTCTCGAGTAAACAAATTTTCCTAATCTTTCTGTTCAAGCGCCATCTAC | 1.78 RPM ratio (pull-down/input)
GATGATTGTTCTCCCAGCTGATGAATTTACTGTTTCGAGTAAACAAATTTTCCTAATCTTTCTGTTCAAGCGCCATCTAC | 1.35 RPM ratio (pull-down/input)
GATGATTGTTCTCCCAGCTGATGAATTTAGTCTCTCGAGTAAACAAATTTTCCTAATCTTTCTGTTCAAGCGCCATCTAC | 0.934 RPM ratio (pull-down/input)
GATGATTGTTCTCCCAGCTGATGAATTGGGGCACTCGAGTAAACAAATTTTCCTAATCTTTCTGTTCAAGCGCCATCTAC | 0.856 RPM ratio (pull-down/input)
GATGATTGTTCTCCCAGCTGATGAATTTCTTGATTCGAGTAAACAAATTTTCCTAATCTTTCTGTTCAAGCGCCATCTAC | 1.01 RPM ratio (pull-down/input)
GATGATTGTTCTCCCAGCTGATGAATTAAGTGTATCGAGTAAACAAATTTTCCTAATCTTTCTGTTCAAGCGCCATCTAC | 1.28 RPM ratio (pull-down/input)
GATGATTGTTCTCCCAGCTGATGAATTTATTCTTTCGAGTAAACAAATTTTCCTAATCTTTCTGTTCAAGCGCCATCTAC | 1.34 RPM ratio (pull-down/input)
GATGATTGTTCTCCCAGCTGATGAATTCGATTGCTCGAGTAAACAAATTTTCCTAATCTTTCTGTTCAAGCGCCATCTAC | 0.842 RPM ratio (pull-down/input)
GATGATTGTTCTCCCAGCTGATGAATTACCATTTTCGAGTAAACAAATTTTCCTAATCTTTCTGTTCAAGCGCCATCTAC | 1.18 RPM ratio (pull-down/input)
